Sampled rows, rich in hits. Any-hit rate of the full collection: about 4%.
CF NFkB block = inhibitors of PAF-induced NF-kB signaling, primary screen, cell-based, GFP fluorescence, uHTS. KKLEB NF-kB-GFP reporter, GFP fluorescence overnight. inhibition, % at 5 µM. 360,000 compounds, 0.86% hits. AID 588850, 2011;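 active = at least 50% inhibition at 5 µM, scaled per plate between neutral and stimulator controls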;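 note: PAF is a Pseudomonas aeruginosa culture filtrate used as stimulus; plate controls were PAF-stimulated DMSO wells for no effect and unstimulated DMSO wells for full effect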
TROY NFkB inh = inhibitors of TROY-driven NF-kB signaling, primary screen, Q293 LMP1-TROYcd cells, NF-kB luciferase, uHTS; AID 1347056, 2019; Q293 LMP1-TROYcd NF-kB luciferase reporter, 4 h; 360,000 compounds, 0.98% hits; inhibition, % at 10 µM;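 active = compounds whose plate-normalised and pattern-corrected inhibition of the luciferase reporter signal at the single screening dose is 50% or more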
Peg3 promoter = Peg3 promoter-driven luciferase inhibitors, primary screen, cell-based, HeLa, luciferase luminescence; HeLa PEG-Prom luciferase reporter, overnight; inhibition, % at 20 µM; 360,000 compounds, 1.7% hits;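 active = inhibition of at least 50% at 20 µM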
HIF-2a block = HIF-2a reporter inhibitors, primary screen, luminescence, 786-0 RCC cells | 786-0 RCC cells HIF-2a reporter, luciferase luminescence, overnight | inhibition, % at 18.8 µM | 360,000 compounds, 0.72% hits | AID 624352, 2012;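 active = inhibition of the luminescence signal of 40% or more relative to plate controls, in a single-dose primary screen at 18.75 µM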
TWEAK-Fn14 inh = inhibitors of TWEAK-Fn14 signaling, primary screen, luciferase reporter cells, uHTS; 360,000 compounds, 2% hits; TWEAK-stimulated Fn14 reporter cells, luciferase luminescence, 8 h; inhibition, % at 10 µM; AID 1159606, 2016; in the data active = inhibition above about 50%
KKLEB tox = cytotoxicity in KKLEB CF airway cells, primary screen, cytotoxicity control for CF NF-kB inhibitor project, cell-based, uHTS, fluorescence assay plates. KKLEB CF airway cells viability, ATPlite luminescence, overnight; active compounds read low; cells stimulated with P. aeruginosa culture filtrate. activity change (cytotoxicity), % at 5 µM. 360,000 compounds, 0.36% hits;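 active = corrected activity change at or below -50% at 5 µM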
* = called active by the depositor; x = no result shown.

SMILES | CF NFkB block | TROY NFkB inh | Peg3 promoter | HIF-2a block | TWEAK-Fn14 inh | KKLEB tox
COCc1cc(OC(=O)N(C)C)nc2c1c(C)nn2C | -4 | 57* | 5 | 8 | -10 | -1
CCOC(=O)[C@]12Cc3cc(OC)ccc3[C@H]1N(C)C(=O)c1cc(OC)ccc12 | x | 32 | x | 12 | 33 | x
O=S1(=O)NCC2(CC2)CN1Cc1ccccc1 | x | 6 | x | 0 | 10 | x
COc1cc(OC)c(OC)cc1CN1CCN(C(=O)Cc2ccccc2)CC1 | -2 | 5 | 8 | 18 | 97* | -12
Brc1ccc2c(c1)-n1nncc1CN(CC1CCCCC1)C2 | -27 | 2 | 6 | -33 | -12 | 10
O=P(/C=C1\OCc2ccccc21)(Oc1ccccc1)Oc1ccccc1 | x | x | x | -26 | x | x
COc1ccccc1OCC(=O)Nc1ccc(Cl)cc1C(=O)c1ccccc1 | 7 | -6 | 14 | 18 | 107* | -4
C/C(=C\c1ccc(N(C)C)cc1)[N+](=O)[O-] | -5 | 4 | 101* | 93* | 46 | -33
CN1CC2CN(Cc3ccccc3)S(=O)(=O)C2C1 (configuration not stated) | 7 | 4 | 1 | 2 | 2 | 2
CNC(=O)Nc1ccc(C(=O)N/N=C\C23CC[C@@H](O)CC2(O)CC[C@@H]2[C@@H]3CCC3(C)C(C4=CC(=O)OC4)CCC23O)cc1 (some centres not stated) | -5 | -6 | 8 | 7 | 4 | 21
O=S(=O)(O)C(=Cc1ccccc1)c1ccccc1 (tested in a mixture with another compound) | 6 | -29 | -5 | -54 | -19 | -1
CCOC(=O)[C@]12Cc3ccccc3[C@H]1N(Cc1ccccc1)C(=O)c1cc(F)c(F)cc12 | x | 5 | x | 20 | 11 | x
CN(C)c1ccc(/C=C/[N+](=O)[O-])cc1 | 4 | 12 | -17 | 11 | -8 | 0
CN(C)c1ccc(C=C2C(=O)NC(=S)NC2=O)cc1 | 24 | -12 | 89* | 25 | -4 | 2
C#C[C@]1(O)CC[C@H]2[C@@H]3CCC4=Cc5nc6nc7ccccc7n6cc5C[C@]4(C)[C@H]3CC[C@@]21C | -22 | -17 | 66* | 21 | -35 | 26
O=C(Nc1cccc(C(F)(F)F)c1)OC1CN2CCC1CC2 (configuration not stated) | -4 | 3 | 20 | 12 | 5 | -2
CCCCCn1c(=O)c(C(=O)Nc2ccccc2S(N)(=O)=O)c(O)c2ccccc21 | 1 | 36 | 25 | 7 | 59* | -17
CN1C(=O)C(C2c3ccccc3C(=O)N2Cc2ccccc2)C(=O)N(C)C1=O (configuration not stated) | -4 | 51* | 2 | 3 | 11 | -5
Cc1ccc(N2C(=O)NC(=O)/C(=C\C=C\c3ccco3)C2=O)cc1 | 52* | 2 | 47 | 42* | 17 | -6
Cc1ccc(OCCOc2cccc(C=C3C(=O)NC(=O)NC3=O)c2)c(C)c1 | -7 | -70 | -58 | 55* | 89* | 2
NC(=O)c1cn(C2OC(CO)C(O)C2O)c2ncnc(N)c12 (configuration not stated) | 89* | 40 | 93* | 67* | 89* | -83*
O=C1C(=O)c2cccc3cccc1c23 | 12 | 22 | 28 | 25 | 8 | -7
CCN1/C(=C/C=C/C2=[N+](CC)c3ccccc3C2(C)C)C(C)(C)c2ccccc21 | -85 | 66* | 96* | 39* | 82* | -42
CC(C)(O)C(=O)Nc1ccc([N+](=O)[O-])c(C(F)(F)F)c1 | 7 | -4 | -8 | 0 | -6 | 8
Cc1cccc(N2C(=O)NC(=O)/C(=C\C=C\c3ccco3)C2=O)c1 | 88* | 4 | 45 | 39 | -13 | -9
SMILES | CF NFkB block | TROY NFkB inh | Peg3 promoter | HIF-2a block | TWEAK-Fn14 inh | KKLEB tox
CCCCCCCSc1cc(OC)c(CCN(C)C)cc1OC | 5 | -4 | 104* | 6 | -35 | -5
CCOC(=O)[C@]12Cc3ccccc3[C@H]1N(C(C)C)C(=O)c1ccccc12 | x | 17 | x | 31 | 22 | x
C(#CCN1CCCCC1)CN1CCCCC1 | -13 | -4 | -18 | 1 | -8 | -5
CCn1c(O)c(C=Nc2ccc(S(N)(=O)=O)cc2)c(=O)n(CC)c1=S | 49 | 4 | 2 | 29 | 19 | -14
CCOc1cc(CNCCc2c[nH]c3ccccc23)cc(Cl)c1OC | 8 | 2 | 62* | 23 | -5 | 0
COC1C(O)C(C)OC(OC2C(Oc3cccc4c(O)c5c(=O)oc6ccc(C)c7c(=O)oc(c34)c5c67)OC(C)C(O)C2O)C1O (configuration not stated) | 10 | -4 | 1 | 26 | 11 | -7
CCN(CC)C(=O)c1ccc(NC(=O)c2cccc(C(F)(F)F)c2)cc1 | 1 | -34 | -29 | -32 | -9 | -2
O=c1[nH]c2ccccc2n1C1CCN(C(c2cccs2)c2nnnn2Cc2ccccc2)CC1 (configuration not stated) | 86* | 35 | 78* | 0 | 37 | -79*
CC(C)c1oc(=O)cc2c1[C@@H](O)[C@H]1OC(=O)[C@@]3(C)C[C@@H](O)[C@@H](O)[C@@]2(C)C13 (some centres not stated) | 18 | 38 | 91* | 39 | 88* | 2
Cc1cccc(C)c1-n1nnnc1C(C1CC1)N1CCC(n2c(=O)[nH]c3ccccc32)CC1 (configuration not stated) | -34 | 12 | 51* | -7 | 25 | 11
COC12c3ccccc3-c3ccccc3C1C(C(=O)O)C2C(=O)O (configuration not stated) | -33 | 9 | -4 | 20 | 10 | 7
N=Cc1c(O)n(-c2ccc(C34CC5CC(CC(C5)C3)C4)cc2)c(=O)[nH]c1=O | 16 | 54* | -26 | -12 | 67* | -11
c1ccc(-c2ccc(CN3Cc4ccccc4-n4nncc4C3)cc2)cc1 | -46 | 28 | 10 | -10 | 23 | 10
COc1ccc(C(c2nnnn2-c2ccc3c(c2)OCCO3)N2CCC3(CC2)C(=O)NCN3c2ccccc2)cc1 (configuration not stated) | -5 | 8 | 30 | 0 | 41 | -3

Screening results (PubChem)
